Abeta rescue – compounds reversing amyloid beta toxicity in yeast. yeast expressing A-beta42, growth rescue, OD600, 48 h; response scale: 0% DMSO, 100% iron-clioquinol control. Potency, µM (doses to about 46.1 µM), actives largely listed as activators. 410,000 compounds, 0.063% hits. AID 1347071; note: nearly all actives have a fitted effect of over 55% in size
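Yeast A-beta toxicity model in growth medium with pinned compounds, 48 h at 30 C; growth read as absorbance at 600 nm. Normalized to FeCl3/clioquinol equimolar mix (positive) and DMSO (negative).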
FUS suppressor – FUS proteinopathy suppression in yeast; Potency, µM (highest dose often 76.6 µM), most hits filed as activators; 390,000 compounds, 0.24% hits; S. cerevisiae FUS-expressing, growth rescue, OD600, 24 h;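 note: plate controls were DMSO vehicle for no effect and reference control for full effect; nearly all actives have a fitted effect of over 55% in size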
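Restored growth of FUS-toxic S. cerevisiae, read as 600 nm absorbance after 24 h at 30C in galactose medium (starting OD 0.005). Controls CP55940 and DMSO.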
aSyn rescue – rescues yeast growth from alpha-synuclein toxicity; Yeast expressing alpha-synuclein, growth rescue, BacTiter-Glo, 24 h; Potency, µM (highest dose often 46.1 µM), inactives show at the top dose growth rescue (activation), usual class: activators; 370,000 compounds, 0.14% hits; AID 652106; note: % of control where 0% means no effect; nearly all actives have a fitted effect of over 65% in size
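Rescue of yeast growth: cells expressing toxic alpha-synuclein, induced in galactose at OD600 0.02, incubated with compound 24 h at 30 C. ATP luminescence quantified growth; inhibitors of toxicity appear as activators.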
TDP-43 yeast inh – inhibitors of TDP-43 toxicity in yeast; AID 652104; 410,000 compounds, 1.8% hits; Potency, µM (doses to about 46.1 µM), for inactives: top-dose growth rescue (activation), actives largely listed as activators; TDP-43 expressing yeast growth rescue, BacTiter-Glo, 24 h; note: % of control where 0% means no effect; nearly all actives have a fitted effect of over 50% in size
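Yeast cells expressing TDP-43 under galactose induction are exposed to compounds for 24 hr at 30 deg C. BacTiter-Glo luminescence measures growth, so protective compounds score as activators.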
Starred values were filed as active, the others as inactive; i = inactive; ? = inconclusive; . = no result shown; [ ] = remark or other dose. Most compounds without a hit are left out; they make up all but 2.1% or so of the library. Calls come from the whole dose curve; as a rule, active = well fitted curve in the direction sought with a large enough effect; inconclusive = small, poorly fitted or top-dose-only effect, or another doubt; inactive = no such curve, though single readings can be large; an effect the other way counts as inactive or inconclusive. Potency is the fitted concentration of half-maximal effect.

SMILES | Abeta rescue | FUS suppressor | aSyn rescue | TDP-43 yeast inh
OC[C@@H]1CC[C@@H](Cc2ccc(-c3ccccc3)cc2)O1 | i | i | 18µM* | 11µM*
CO/N=C1\CCn2c1c(C)c1ccccc12 | i | i | 0% | -13%[1.82 µM]
Cc1ccc(S(=O)(=O)Cc2ccc(C(=O)N3CCN(c4cccc(C)c4C)CC3)o2)cc1 | i | ? | 13% | 22µM*
O=C(NCc1cccs1)C1CCCN(S(=O)(=O)c2ccccc2)C1 (stereo unspecified) | . | i | . | .
Cc1ccc(NC(=S)c2nc3ccccc3[nH]2)c(C)c1 | ? | i | -4% | 18µM*
O=C(CSc1nnc(-c2ccco2)n1-c1ccc(Cl)cc1)Nc1ccc(S(=O)(=O)Nc2nccs2)cc1 | . | 25µM* | . | .
COC(=O)c1cc(S(=O)(=O)N2CCCN(C(C)=O)CC2)cn1C | . | i | . | .
COc1cccc(/C=C2\SC(N3CCC(C)CC3)=NC2=O)c1OC | i | i | 1% | ?
O=C(CSc1ncnc2sc3c(c12)CCCC3)Nc1ccc(Oc2ccccc2)cc1 | . | i | . | .
O=C(c1cc(-c2ccccc2Cl)nc2ccccc12)N1CCN(c2ccccc2O)CC1 | i | i | -18% | 20µM*
CCOC(=O)c1sc(NC(=O)c2cc(-c3ccccc3C)nc3ccccc23)c(C#N)c1C | i | i | -32% | 1%
COc1ccc([C@H]2CC(=O)C=C(c3cccc(OC)c3)C2)cc1 | i | i | 0% | 11µM*
CCOC(=O)[C@@]12CCCC3=C1N(CCC3)C(=O)[C@H]2CC(=O)N1CCN(C(=O)C2CC2)CC1 | . | i | . | .
Cn1nc(-c2cccnc2)nc2c(=O)n(C)c(=O)nc1-2 | . | . | 15% | .
COc1ccc(N=C(N)NC(=O)OCc2ccccc2)cc1 | . | i | . | .
COc1ccc(NC(=O)N2CCC(c3nc4ccc(Cl)cc4[nH]3)CC2)cc1OC | . | i | . | .
Cc1onc(C(=O)Nc2ccccc2C(F)(F)F)c1[N+](=O)[O-] | i | i | -4% | 12%
COc1ccc(CNC(=S)N/N=C(/C)c2ccccc2)cc1 | ? | i | -19% | 18µM*
CCOC(=O)[C@H]1[C@H]2COc3ccc(Cl)cc3[C@@H]2N2C(=O)c3cc(Cl)ccc3NC(=O)[C@@]12C | 3.5µM* | i | -5% | 8%
CCCCOC(=O)/C=C/c1ccc(OC(=O)OC)c(OC(=O)OC)c1 | i | i | -41% | 14µM*
O=C(NC1CCCCN(Cc2ccc(OC(F)(F)F)cc2)C1=O)c1cccc(C(F)(F)F)c1 (stereo unspecified) | . | i | . | .
Cc1cc(C)c(OCC(=O)OC(C)C(=O)N2CCc3ccccc32)c(C)c1 (stereo unspecified) | i | i | -19% | 22µM*
CCc1nc2ccc(C(=O)Nc3cc(-c4ccccc4)ccc3OC)cn2c1N(CC)Cc1cccc(Br)c1 | i | ? | 0% | 16µM*
CC(C)c1ccccc1OCCNC(=O)c1cncc(Br)c1 | i | i | 14% | 20µM*
Cc1ccc(CSc2nnc(-c3cccs3)n2C)cc1 | i | i | 8% | ?
SMILES | Abeta rescue | FUS suppressor | aSyn rescue | TDP-43 yeast inh
COc1cc(C(O)c2nc(-c3cc(F)cc(F)c3)cs2)ccc1F (stereo unspecified) | ? | i | ? | 35µM*
Cc1cc(C)cc(NC(=O)N2CCN(Cc3nc4ccccc4c(=O)[nH]3)CC2)c1 | . | i | . | .
Cc1nc(C)c(-c2ccc(SCC(=O)Nc3ccccc3)nn2)s1 | i | i | 1% | 9%
COc1cc(O)c([C@@H](CC(=O)N2CC(C)CC(C)C2)c2ccc3c(c2)OCO3)c(OC)c1 (stereo partly specified) | . | 25µM* | . | .
CCc1ccc(CNC(=O)c2cnc3c(C)cccn3c2=O)cc1 | i | i | . | 16µM*
CC(C)c1nnc(NC(=O)c2nc(SCc3ccc(F)cc3)ncc2Cl)s1 | i | 8.9µM* | . | 12%
CSc1ccc(CC2C(=O)Nc3ccccc32)cc1 (stereo unspecified) | i | i | . | 13µM*
COc1ccc(-c2csc(NC(=O)C3=COCCO3)n2)cc1OC | i | i | -2% | 8%
C=CCn1c(SCc2c(F)cccc2Cl)nnc1-c1ccco1 | i | i | -1% | 13µM*
COc1ccc(OC)c(CNS(=O)(=O)c2cc(-c3onc(C)c3C)ccc2C)c1 | i | i | . | 23%
CCOC(=O)CNC(=O)C1CCCc2c1[nH]c1ccc(Cl)cc21 (stereo unspecified) | ? | i | 9% | 13µM*
O=C1N[C@@H](Cc2c[nH]c3ccccc23)COC(=O)[C@@H](Cc2ccc(F)cc2)C/C=C\C[C@H]1CC(=O)N(CCO)Cc1ccccc1 | i | ? | 1% | 4%
CCn1c(-c2csc3c2CCC(C)C3)n[nH]c1=S (stereo unspecified) | i | . | 9% | 11µM*
COc1ccccc1C(=O)N1CCN(C(=O)c2oc3c(C)c(C)ccc3c2C)CC1 | i | i | 1% | 32µM*
CN(C)C(=O)CCc1ccc2c3c([nH]c2c1)[C@]1(CCC2CCCC2)[C@@H](C(=O)N2CCOCC2)C[C@H](CC(=O)NCCN2CCOCC2)C(=O)N1CC3 | i | i | -1% | -2%
Cc1cc(C)c(NC(=O)CNC(=O)COC(=O)Cc2ccccc2C)c(C)c1 | i | i | -11% | 4%
Cc1ccc(-n2c(SC/C=C/c3ccccc3)nnc2-c2cccs2)cc1 | . | i | . | .
COc1ccc(-c2nnc(-c3ccc(N(C)C)cc3)o2)cc1 | i | ? | -21% | -5%
CC(Sc1nc2ccccc2s1)C(=O)Nc1nnc(C(C)C)s1 (stereo unspecified) | i | i | 7% | 25µM*
Cc1c(NC(=O)CSc2ccc(Cl)cc2)cccc1-c1nc2ncccc2o1 | i | i | 2% | 14µM*
COc1ccc(C(O)c2nc(-c3cccc(F)c3)cs2)cc1 (stereo unspecified) | i | i | ? | 14µM*
Nc1ccc2c(c1)C(=O)N(c1cccc3ccccc13)C2=O | i | i | 11% | 14µM*
Brc1ccc(-c2nc3ccc(Br)cn3c2Cc2ccccc2)cc1 | i | i | 6% | 22%
COCCCNc1cc(C)nc2ccccc12 | i | i | 0% | 3%
COCCNC(=O)c1ccccc1NC(=O)c1nsc2ccccc12 | i | i | . | 10%
SMILES | Abeta rescue | FUS suppressor | aSyn rescue | TDP-43 yeast inh
COc1ccc(NC(=O)NC2CCN(S(=O)(=O)c3ccc(F)cc3)CC2)cc1OC | . | i | . | .
COc1cccc(CN2C(=O)C(C)Oc3ccccc32)c1 (stereo unspecified) | i | i | 19% | 2%
CCN1C(=O)[C@@H]2[C@@H](c3ccc(-c4ccc(F)cc4)c(OC)c3)N3CCCC[C@@]3(C(=O)OC)[C@@H]2C1=O | i | ? | -14% | ?
CC(C)N(C(=O)[C@H]1C[C@H](CC(=O)NCc2cccc(C(F)(F)F)c2)C(=O)N2CCc3c([nH]c4ccc(Cl)cc34)[C@]12C)C(C)C | i | i | ? | 35µM*
O=C(CCn1c(=O)c2cccn2c2cccnc21)N1CCN(c2ccc(F)cc2)CC1 | i | i | . | 13µM*
CC1CCCN(C(=O)c2cc3c(Cl)nc4ccccc4c3s2)C1 (stereo unspecified) | i | i | . | 20µM*
